# FLuc counter – inhibits or activates purified firefly luciferase, miR-21 counter-screen; P08659; purified FLuc, Km substrates, luminescence inhibition; Potency, µM (top dose mostly 57.5 µM), for the others: top-dose activity change, negative = inhibition, hits mostly inhibitors; hit rate 6.9% among 360,000; AID 588342;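 note: plate controls were vehicle for no effect and reference inhibitor for full effect; nearly all actives have a fitted effect of over 55% in size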
# Target sequence (P08659 whole entry, looked up): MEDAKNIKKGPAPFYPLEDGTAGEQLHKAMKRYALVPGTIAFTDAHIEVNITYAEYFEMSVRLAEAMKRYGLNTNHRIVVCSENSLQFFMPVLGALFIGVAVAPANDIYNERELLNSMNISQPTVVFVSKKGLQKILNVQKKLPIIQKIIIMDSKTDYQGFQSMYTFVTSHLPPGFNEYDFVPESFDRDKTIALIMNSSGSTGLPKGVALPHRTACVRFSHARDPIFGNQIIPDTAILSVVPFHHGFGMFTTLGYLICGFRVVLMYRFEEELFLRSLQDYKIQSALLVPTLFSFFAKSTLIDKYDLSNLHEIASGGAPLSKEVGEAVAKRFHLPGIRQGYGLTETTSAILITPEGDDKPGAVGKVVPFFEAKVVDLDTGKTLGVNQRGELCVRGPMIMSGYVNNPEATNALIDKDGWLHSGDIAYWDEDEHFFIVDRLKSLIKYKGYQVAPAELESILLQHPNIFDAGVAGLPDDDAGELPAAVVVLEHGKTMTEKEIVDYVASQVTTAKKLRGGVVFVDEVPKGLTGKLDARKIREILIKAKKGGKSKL
#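 Biochemical qHTS of compounds, final roughly 60 µM downward over six points, against 10 nM purified firefly luciferase using Km concentrations of substrates (10 uM D-luciferin, 10 uM ATP) in Tris acetate pH 7.5 buffer; luminescence output.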
# ELG1 genotoxic – inducers of genotoxicity in HEK293T ELG1-luciferase cells | HEK293T ELG1-luciferase reporter, luminescence, 16 h | AID 504466 | hit rate 1.3% among 330,000 | Potency, µM (top dose mostly 46 µM), for the others: at the highest dose activity change, positive = activation, actives largely listed as activators; note: % of control where 0% means no effect; nearly all actives have a fitted effect of over 60% in size
#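 Screening used a luciferase reporter fused to human ELG1 in HEK293T cells. Luminescence was read on a CCD plate imager after 16 hr exposure and 30 min ONE-Glo incubation.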
# SMN2 splice enh – enhancers of SMN2 splice variant expression; Potency, µM (highest dose often 46.1 µM), inactives show at the top dose activity change, positive = activation, usual class: activators; hit rate 2.8% among 210,000; HEK293 SMN2-luciferase splicing reporter, luminescence, 30-36 h; AID 1458; note: % of control where 0% means no effect; nearly all actives have a fitted effect of over 55% in size
#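 HEK293 cells carry an SMN2 […]–luciferase reporter in which exon 7 inclusion puts luciferase in frame. Cells were plated 10-12 h before compound addition, then incubated 30-36 h at 37C. ONE-Glo luminescence was read; sodium butyrate at 4.5 mM final served as control.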
# Rab9 promoter act – activators of Rab9 promoter. Huh7 Rab9 promoter-luciferase reporter, luminescence, 24 h. Potency, µM (top dose mostly 9.22 µM), for the others: at the top dose activation, negative = inhibition, most hits filed as activators. hit rate 2.8% among 320,000; note: % of control where 0% means no effect; nearly all actives have a fitted effect of over 60% in size
#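 Cells were plated at 1500 per well in reduced-serum medium with 10% FBS and left 2 h. Compound in DMSO was then added for 24 h at 37 °C. Reporter signal was read by luminescence after 10 min with luciferase detection reagent.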
# NPC1 promoter act – NPC1 promoter activation; Potency, µM (titrated, usually from 9.22 µM), for the others: at the highest dose activation, most hits filed as activators; Huh7 NPC1 promoter luciferase reporter, 24 h; hit rate 2.4% among 320,000; note: % of control where 0% means no effect; nearly all actives have a fitted effect of over 60% in size
#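 NPC1 promoter–luciferase Huh7 cells; 24 h compound; luminescence.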
# Active calls of the source: *; ? = inconclusive; / = no result shown; [ ] = another dose, or the depositor's remark. The list is not random: actives were taken first. Their share in the collection is about 7.5%. Calls come from the whole dose curve; as a rule, active = well fitted curve in the direction sought with a large enough effect; inconclusive = small, poorly fitted or top-dose-only effect, or another doubt; inactive = no such curve, though single readings can be large; an effect the other way counts as inactive or inconclusive. Potency is the fitted concentration of half-maximal effect.
SMILES,FLuc counter,ELG1 genotoxic,SMN2 splice enh,Rab9 promoter act,NPC1 promoter act
CC(C)c1ccc(/C=C/C(=O)CCC(=O)O)cc1,0.239µM*,?,1.41µM*,0.794µM*,0.282µM*
O=C(Nc1ccc2nc3n(c(=O)c2c1)CCCC3)c1ccccc1F,?,6.3%,/,27.4%,28.2%
CCCc1ccc2oc(C(=O)N3CCC(O)CC3)c(C)c2c1,?,?,/,26.4%,28.3%
C/C(N)=C(/C#N)C(=O)COC(=O)CNS(=O)(=O)c1ccc2ccccc2c1,2.1%,0.5%,/,0.2%,2.5%
CC(/C=N/Nc1nc2ccccc2[nH]1)=C\c1ccccc1,0.675µM*,0.82µM*,2.51µM*,0.398µM*,0.501µM*
O=C(NNC(=O)C1CC1)c1ccc(-c2ccccc2)cc1,-5.7%,7.5%,-6.9%,14.6%,7.1%
CCN(CC)C(=O)c1sc(NC(=O)c2ccc3c(c2)OCO3)c(C(N)=O)c1C,19µM*,4.9%,/,?,?
O=C(COc1ncnc2cc(Cl)ccc12)c1ccc2c(c1)OCCO2,1.9µM*,?,/,0.631µM*,3.16µM*
Cc1ccc2nc(CSc3nc(C)cc(C)c3C#N)[nH]c2c1,3.38µM*,?,4.47µM*,?,11.8%
CCCOC(=O)c1cc(-c2ccc(C=O)o2)ccc1Cl,?,10.9%,?,28.4%,21.9%
COC(=O)c1sc(-c2ccc(C(C)(C)C)cc2)cc1NC(=O)CSCC(=O)O,3.38µM*,9.1%,/,-1.8%,4.0%
CCCNc1c(NS(=O)(=O)c2ccc(Br)cc2)c(=O)oc2ccccc12,-0.9%,-2.9%[9.26 µM],/,-1.5%,2.1%
O=C(CSc1nc(-c2ccc(F)cc2)cs1)Nc1ccccn1,-0.7%,6.7%,-13.5%,-3.3%,-1.4%
CC(=O)Oc1ccc(-c2ccc(C(=O)O)cc2)cc1,?,5.4%,20.6%,-6.8%,-3.1%
Cc1cc(NC(=O)CSc2nc3c(c(=O)n(C)c(=O)n3C)n2C(C)C)no1,-1.8%,2.5%,25.3%,10.7%,-2.0%
Nc1c(C(=O)Nc2cccc(F)c2)nnn1-c1ccc2c(c1)OCCO2,0.601µM*,0.651µM*,/,0.316µM*,0.1µM*
Cc1nc(-c2ccc(C(=O)N3CCOCC3)cc2)cs1,-1.2%,-4.6%,-2.3%,7.0%,3.3%
Cc1nn(-c2ccccc2)c2sc(C(=O)N3CCc4ccccc4C3)cc12,-7.7%,-1.1%,-23.8%,-1.9%,-5.2%
Cn1c(=O)n(CCOc2ccc([N+](=O)[O-])cc2)c2ccccc21,?,8.1%,/,11.1%,15.4%
Nc1ccc(Br)cc1-c1nc2ccccc2[nH]c1=O,-2.3%,-1.1%,26.3%,29.4%,5.8%
CCOC(=O)CSc1nnc(NC(=O)c2cccc(S(=O)(=O)N3CCCCCC3)c2)s1,-2.7%,1.4%,14.4%,2.3%,-2.4%
O=C(NCC1CCCO1)c1cc(-c2ccccc2)on1 (configuration not stated),15.1µM*,10.3µM*,35.5µM*,2.51µM*,2.51µM*
CC(=O)c1c(C)[nH]c(C(=O)COC(=O)CCSc2ccccc2)c1C,3.7%,0.4%,-12.9%,-0.6%,-0.7%
COc1ccc2c(c1)c(=O)oc1c(C)c(OC(C)C(=O)NCC3CCC(C(=O)O)CC3)ccc12 (configuration not stated),15.1µM*,9.1%,/,4.9%,7.8%
COc1ccc(N=CC2=C(O)c3ccccc3C2=O)cc1,0.151µM*,?,3.98µM*,0.316µM*,0.708µM*
O=C(Nc1ccc2ccccc2c1)c1ccc(Br)o1,5.36µM*,?,/,3.55µM*,3.55µM*
COc1cccc(/C=N/Nc2ncc(C)c(=O)[nH]2)c1OC,0.2%,9.8%,/,0.4%,-3.5%
Oc1oc(-c2ccccc2)nc1C=Nc1ccccc1,10.7µM*,15.6%,25.8%,21.0%,21.5%
[O-]/[N+](=C\c1ccc(OC(F)F)cc1)c1ccccc1,15.1µM*,12.1%,-0.6%,?,?

# Compound activity: PubChem, National Center for Advancing Translational Sciences (NCATS)
